Assay outcomes as filed in PubChem.
The list is not random: actives were taken first. Their share in the collection is about 21%.
Pf growth 96h – Primary qHTS for delayed death inhibitors of the malarial parasite plastid, 96 hour incubation; P. falciparum luciferase reporter growth, 96 h; Potency, µM (titrated, usually from 28.7 µM), for inactives: at the highest dose activity change, negative = inhibition, actives largely listed as inhibitors; 320,000 tested, 6.9% active; AID 504834, 2011; also: potency is read from the fitted curve at half-maximal effect; % is scaled to controls: 0 for no effect and ±100 for the full control effect
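Delayed-death screen, second-generation endpoint: infected erythrocytes, 2% hematocrit, 0.05% parasitemia final; 96 hours at 37 C, 5% CO2; luciferase detection reagent; luminescence decrease equals reduced growth.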
Pf growth 48h – Primary qHTS for delayed death inhibitors of the malarial parasite plastid, 48 hour incubation; Potency, µM (doses to about 28.7 µM), for inactives: top-dose activity change, negative = inhibition, most hits filed as inhibitors; P. falciparum luciferase growth in erythrocytes, 48 h; AID 504832, 2011; 310,000 tested, 5.9% active; also: potency is read from the fitted curve at half-maximal effect; % is scaled to controls: 0 for no effect and ±100 for the full control effect
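Firefly luciferase activity from engineered P. falciparum reports growth; inhibitors lower the luminescent signal. Cultures contained 2% hematocrit erythrocytes at 0.1% final parasitemia.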
Shiga inhibitor – A qHTS for Small Molecule Inhibitors of Shiga Toxin | Vero cells, Shiga toxin protein synthesis inhibition reporter | inhibition, % at 38.7 µM | 290,000 tested, 9.2% active; in the data active = inhibition mostly above about 28%, no sharp cut-off; inactive = mostly below about 43%; also: 0% is about no effect
NS1 inh – qHTS Assay for Inhibitors of Influenza NS1 Protein Function. 270,000 tested, 0.4% active. AID 2326, 2010. Potency, µM (series often up to 46.1 µM), for inactives: top-dose activity, positive = more growth; calls by dose curve; also: potency is read from the fitted curve at half-maximal effect; actives are rising curves; nearly all actives have a fitted effect of over 50% in size
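Compounds were scored for reversing the slow growth caused by influenza A NS1 in S. cerevisiae, measured by optical density at 600 nm. Assay medium contained 2% galactose at pH 6.0; NS1-free yeast of the same strain were the positive control.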
Giardia FBPA inh – qHTS Assay for Inhibitors of Fructose-1,6-bisphosphate Aldolase from Giardia Lamblia. purified Giardia FBPA. Potency, µM (highest dose often 59.6 µM), without a hit: top-dose activity, negative = inhibition, actives largely listed as inhibitors. 290,000 tested, 0.71% active; also: potency is read from the fitted curve at half-maximal effect; % is scaled to controls: 0 for no effect and ±100 for the full control effect; nearly all actives have a fitted effect of over 55% in size
Target sequence (A8B2U2 whole entry, looked up): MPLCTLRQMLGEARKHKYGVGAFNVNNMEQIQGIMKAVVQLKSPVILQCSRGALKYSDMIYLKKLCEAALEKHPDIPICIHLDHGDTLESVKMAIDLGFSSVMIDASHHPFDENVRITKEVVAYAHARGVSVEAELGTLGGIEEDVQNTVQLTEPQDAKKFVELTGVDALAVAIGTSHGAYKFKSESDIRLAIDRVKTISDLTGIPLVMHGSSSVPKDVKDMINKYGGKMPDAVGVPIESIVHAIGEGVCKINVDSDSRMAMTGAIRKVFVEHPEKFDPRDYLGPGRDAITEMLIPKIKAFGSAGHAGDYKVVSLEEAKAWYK
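Giardia FBPA (40 nM reagent) was preincubated 10 min at RT with compound (up to 57.5 uM final), then substrate plus GAPDH/TPI/NAD/arsenate coupling system with diaphorase/resazurin was added; resorufin fluorescence (525/598 nm) was read after 20 min.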
CHX counter – Cycloheximide Counterscreen for Small Molecule Inhibitors of Shiga Toxin. 300,000 tested, 12% active. cell reporter, cycloheximide protein synthesis inhibition counterscreen. AID 2314, 2010. max response, %; in the data active = max response mostly above about 13%, no sharp cut-off; inactive = mostly below about 14%; also: read at 38.3 µM for the half of the compounds with a filed dose; 0% is about no effect
* hit, by the source's call; ? = inconclusive; . = not tested or not shown; [ ] = remark or other dose. Unless noted, calls follow the shape of the dose curve; as a rule, active = well fitted curve in the direction sought with a large enough effect; inconclusive = small, poorly fitted or top-dose-only effect, or another doubt; inactive = no such curve, though single readings can be large; an effect the other way counts as inactive or inconclusive.

SMILES	Pf growth 96h	Pf growth 48h	Shiga inhibitor	NS1 inh	Giardia FBPA inh	CHX counter
Cc1ccc(OCCCCn2c(CO)nc3ccccc32)cc1	?	-11%	18	.	0%	9
COc1ccccc1NS(=O)(=O)c1cc(NC(=O)Nc2ccc(Cl)cc2Cl)ccc1N1CCCCC1	?	?	-6	27%	-2%	1
CCC(Oc1ccccc1)C(=O)Nc1nnc(S(=O)(=O)N2CCCC2)s1 (configuration not stated)	61%	-14%	-11	20%	-22%	-4
CCOC(=O)c1c(C)[nH]c(C)c1S(=O)(=O)N1CCCCC1	60%	-4%	-3	9%	7%	9
Cc1ccnc(NC(=O)c2ccc(S(=O)(=O)c3ccccc3)cc2)c1	29%[5.75 µM]	?	38	-1%	3%	13
Cc1ccc(OCc2nnc(SCc3ccc(C#N)cc3)n2-c2ccc(C)cc2)cc1	.	13µM*	-9	5%	-6%	1
Clc1ccc(-n2ncc3c(NCc4ccccn4)ncnc32)cc1	?	-27%	-22	6%	17%	-2
COc1ccc(-n2c(C)c(C)c3c(NCCO)ncnc32)cc1	16%	22%	59*	0%	-13%	33*
O=C(Nc1ccccc1)c1csc(-c2ccccc2)n1	12%	26%	43*	-35%	2%	26*
COc1cc(N)ccc1NC(=O)c1cc2ccccc2o1	?	133%	64*	13%	1%	42*
COc1ccc(CC(=O)OCC(=O)c2ccc(S(=O)(=O)N3CCCCC3)cc2)cc1	-26%	-23%	.	.	.	.
CCn1nc(C(=O)Nc2nc(-c3ccccn3)cs2)c2ccccc2c1=O	2.6µM*	2.3µM*	.	.	.	.
CCCCSc1nc(CCC)cc(=O)[nH]1	-9%	22%	-16	-12%	-7%	10
CCN(Cc1ccccc1)S(=O)(=O)c1ccc2c(c1)NC(=O)CC(=O)N2	-25%	40%	-5	.	6%	2
c1ccc2c(c1)NC(c1ccncc1)n1c-2nc2ccccc21 (configuration not stated)	-22%	2.6µM*	35	-13%	-14%	1
CC(C)CCn1nc(C(=O)Nc2nc3c(s2)CCCC3)c2ccccc2c1=O	?	10µM*	-17	21%	-4%	7
CCOC(=O)N1CCN(C(=O)c2ccc(Cn3c(=S)[nH]c4cc(C(=O)OC)ccc4c3=O)cc2)CC1	?	?	-5	6%	.	0
Nc1ccc(-c2ncc(-c3ccccc3)o2)cc1	?	9.3µM*	-6	1%	6%	1
O=C(Cn1cc2c(n1)CCCCC2)N1CCCCC1	12%	36%	38	?	1%	18*
O=C(CCn1nc(-c2ccccc2)ccc1=O)N1CCOCC1	1.3µM*	5%	-3	-4%	2%	2
O=C(COc1ccccc1)Nc1ccc(Cl)cc1C(=O)c1ccccc1	-4%	-16%	-3	-1%	3%	5
COC(=O)[C@H](CC(C)C)NC(=O)NCc1ccc(Cl)cc1	40%	12%	15	-1%	0%	-1
COc1ccccc1C1CCN(C(=O)c2ccc(C(C)(C)C)cc2)CC1	7.4µM*	12µM*	-5	-46%	-5%	6
CCOCCCNC(=O)C1CCCN(S(=O)(=O)c2cccc3nsnc23)C1 (configuration not stated)	8.3µM*	-9%	17	?	4%	-6
COc1cccc(C(=O)/C=C/Nc2ccc(S(=O)(=O)Nc3cnc4ccccc4n3)cc2)c1	3%	36%	98*	21%	8%	69*
SMILES	Pf growth 96h	Pf growth 48h	Shiga inhibitor	NS1 inh	Giardia FBPA inh	CHX counter
OCC(O)C1OC(Nc2ccc(Cl)cc2)C(O)C1O (configuration not stated)	4%	4%	-3	?	1%	-2
O=C(O)CCc1cc(F)c(S(=O)(=O)N2CCN(S(=O)(=O)c3ccc4c(c3)OCCO4)CC2)cc1F	.	.	-6	.	.	-2
CCN(CC)Cc1c[nH]c2c(C(=O)OC)cccc12	2.6µM*	0%	20	0%	-4%	20
CCN(CC)c1ccc(/C=N/N2CCN(c3ccccn3)CC2)cc1	22%	?	-8	1%	4%	2
O=S(=O)(c1ccc2c(c1)OCO2)N1CCN(S(=O)(=O)c2c(F)cccc2F)CC1	.	.	-4	.	.	-5
N#Cc1ccccc1S(=O)(=O)N1CCN(CC(=O)NCC2(N3CCOCC3)CCCCC2)CC1	10µM*	?	.	.	.	.
CC(=O)Nc1sc(N/N=C\c2ccccc2Cl)nc1-c1cccs1	?	?	82*	5%	-3%	73*
CCOc1ccccc1N1CCN(c2ncnc3scc(-c4ccc(OC)cc4)c23)CC1	?	5.9µM*	2	-2%	6%	0
C[C@@]12C(=O)N(Cc3ccccc3)CC(=O)N1[C@H]1c3cc(Cl)ccc3OC[C@@H]1[C@@H]2c1ccccc1	?	9.3µM*	.	.	.	.
CC(C)=CCOc1ccc(/C=C/C(=O)c2ccc(OCC=C(C)C)cc2OCC(=O)O)cc1	-17%	-12%	21	.	28%	7
O=C(CCN1N=C(c2ccccc2)CCC1=O)NCCCN1CCOCC1	-3%	29%	5	11%	.	-1
CCCC[C@@H](NC(=O)[C@@H](Cc1cn(C(=O)OC)c2ccccc12)NC(=O)[C@H](CC(C)(C)C)NC(=O)N1[C@H](C)CCC[C@@H]1C)C(=O)O	.	.	-7	.	27%	5
COc1cc2c(cc1OC)C(c1cccc([N+](=O)[O-])c1)NC(=O)C2 (configuration not stated)	6.6µM*	4%	-21	-2%	2%	7
O=C1CCc2cc(S(=O)(=O)Nc3ccccc3)ccc2N1	-27%	4%	.	.	.	.
CC(C)[C@@H](CC(=O)N[C@@H]1CCNC[C@H]1C(=O)N[C@H](CC(=O)N[C@@H](CCC(=O)O)CC(=O)O)Cc1c[nH]c2ccccc12)NC(=O)C[C@H](CO)NC(=O)[C@@H]1CCCC[C@H]1N	.	.	.	.	-24%	.
CC(C)CC(=O)Nc1cccc(-c2nc3ccccc3o2)c1	?	0%	62*	-20%	-1%	22*
COc1ccc(N2CCN(C(=O)Cn3c(=O)c4cccn4c4cccnc43)CC2)cc1	110%	9%	-4	-10%	.	-3
COc1ccc(-c2nc(NC(=O)C3=NN(c4cccc(C)c4)C(=O)CC3)sc2C)cc1	?	?	-5	.	-9%	17*
Cn1nc(C(=O)Nc2ccc(S(=O)(=O)NCc3ccco3)cc2)c2ccccc2c1=O	12µM*	?	52*	-2%	0%	53*
COc1cc(C2/C(=C(\O)c3ccc4c(c3)CC(C)O4)C(=O)C(=O)N2CCCn2ccnc2)cc(OC)c1OC (configuration not stated)	?	-1%	-2	2%	.	-7
CCOC(=O)CC(=O)Nc1ccccc1C(=O)O	83%	25%	-20	-1%	-1%	-2
CC(C)C(=O)Nc1cccc(-c2nc3ncccc3o2)c1	-8%	-13%	.	-9%	15%	10
CCN(Cc1ccccc1)C(=S)NC(=O)c1ccccc1Br	?	-21%	-4	-53%	-14%	2
CN(C)S(=O)(=O)n1cc(/C=C(\NC(=O)c2ccccc2F)C(=O)NCCCn2ccnc2)c2ccccc21	-7%	10µM*	1	4%	10%	2
